The list is not random: actives were taken first. Their share in the collection is about 13%.
USP28 inh: inhibitors of human USP28 deubiquitinase; Q96RU2; purified USP28, Ub-rhodamine cleavage fluorescence, 30 min; inhibition, % at 25 µM; hit rate 3% among 47,000
Target sequence (Q96RU2 whole entry, looked up): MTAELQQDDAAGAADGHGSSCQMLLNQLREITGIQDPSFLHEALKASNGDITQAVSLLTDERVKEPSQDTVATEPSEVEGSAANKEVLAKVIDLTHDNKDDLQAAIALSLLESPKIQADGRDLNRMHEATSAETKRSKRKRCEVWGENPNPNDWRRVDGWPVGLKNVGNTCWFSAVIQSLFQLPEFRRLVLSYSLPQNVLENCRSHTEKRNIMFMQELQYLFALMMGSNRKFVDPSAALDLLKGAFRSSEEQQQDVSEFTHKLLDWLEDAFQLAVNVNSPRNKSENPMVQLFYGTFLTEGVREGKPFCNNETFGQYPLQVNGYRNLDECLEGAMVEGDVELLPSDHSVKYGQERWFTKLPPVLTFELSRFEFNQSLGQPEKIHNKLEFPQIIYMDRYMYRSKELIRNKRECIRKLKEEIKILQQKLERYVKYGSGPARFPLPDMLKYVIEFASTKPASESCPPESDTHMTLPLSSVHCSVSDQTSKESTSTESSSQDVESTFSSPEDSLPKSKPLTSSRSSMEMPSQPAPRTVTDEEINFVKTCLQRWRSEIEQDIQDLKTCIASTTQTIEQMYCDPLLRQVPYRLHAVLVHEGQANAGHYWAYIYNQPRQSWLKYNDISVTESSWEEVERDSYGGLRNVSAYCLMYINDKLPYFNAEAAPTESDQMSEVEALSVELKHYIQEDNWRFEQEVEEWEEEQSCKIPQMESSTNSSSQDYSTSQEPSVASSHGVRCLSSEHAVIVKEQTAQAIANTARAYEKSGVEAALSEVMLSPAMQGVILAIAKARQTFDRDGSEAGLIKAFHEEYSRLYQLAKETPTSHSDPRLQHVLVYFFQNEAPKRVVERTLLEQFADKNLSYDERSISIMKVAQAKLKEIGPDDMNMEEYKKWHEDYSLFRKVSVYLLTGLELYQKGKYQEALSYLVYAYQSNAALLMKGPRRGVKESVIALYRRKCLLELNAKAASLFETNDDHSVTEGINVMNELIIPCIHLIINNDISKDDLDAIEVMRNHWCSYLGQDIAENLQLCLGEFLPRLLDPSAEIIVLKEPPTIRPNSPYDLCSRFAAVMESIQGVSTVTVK
USP8 inh: blocks human USP8 ubiquitin-rhodamine cleavage | hit rate 4.2% among 47,000 | inhibition, % at 20 µM | P40818 | purified USP8, Ub-rhodamine cleavage fluorescence, 30 min
USP30 block: human USP30 deubiquitinase inhibition | inhibition, % at 25 µM | Q70CQ3 | purified USP30, Ub-rhodamine cleavage fluorescence | hit rate 5.3% among 47,000 | AID 1645860
USP10 inh: blocks human USP10 ubiquitin-rhodamine cleavage. purified USP10, Ub-rhodamine fluorescence, 60 min. inhibition, % at 20 µM. Q14694. hit rate 1.1% among 47,000. AID 1645856
USP17 inh: blocks human USP17 ubiquitin-rhodamine cleavage | AID 1645855 | A8MUK1 | purified USP17, Ub-rhodamine cleavage fluorescence, 3 h | inhibition, % at 50 µM | hit rate 6.5% among 47,000
* hit, by the source's call; i = inactive; . = not tested or not shown. Rule as the data show it: active = inhibition above about 30%; inactive = the rest.

SMILES	USP28 inh	USP8 inh	USP30 block	USP10 inh	USP17 inh
Cc1nn(C)c(C)c1NC(=O)CN1CC2(CCOCC2)Oc2ccccc2C1=O	-1	11	0	0	1
O=C(COc1ccc(F)cc1Cl)NCCCn1ccc2ccccc21	12	12	19	1	11
C[C@@]12C[C@H](c3ccccc3)N(C(=O)CCC(=O)O)[C@@H]1CCC[C@@H](O)[C@H]2O	-27	-7	-45	-7	-3
Cc1sc(NC(=O)c2ccc3ccccc3n2)nc1-c1ccc(F)cc1	-36	9	-157	-10	35*
CCN1CCOCC2(CCCN(C(=O)c3nccn3C)C2)C1 (stereo unspecified)	-6	-102	0	-5	-19
CCCNC(=O)c1cc2c(=O)n3ccccc3nc2n1Cc1ccccc1	3	17	-2	-4	10
COc1c2nc3ccccc3oc-2cc(=O)c1OC	7	58*	-13	2	71*
Cc1ccccc1-c1nnc(C2(c3ccc(Cl)cc3)CCOCC2)o1	-3	-5	11	9	2
O=C(c1cccc2ncccc12)N1CCN(c2ccnc3cc(Cl)ccc23)CC1	-8	48*	-373	1	-102
Cc1noc(-c2cccn(Cc3noc(-c4ccccc4C)n3)c2=O)n1	0	-10	1	-4	6
Cc1ccc(-c2nnc(SCc3noc(CCC(=O)Nc4ccccc4)n3)o2)cc1	16	-23	40*	3	21
Cc1ccc(Cn2cc(-c3noc(-c4ccco4)n3)nn2)cc1	6	-4	-9	2	-1
Cc1ccc(C(=O)NC(C(=O)OCC(=O)c2cc(C)n(-c3ccc4c(c3)OCO4)c2C)C(C)C)cc1 (stereo unspecified)	17	52*	-8	4	29
COc1cc2nc(CN3CCN(c4ccc(O)cc4)CC3)[nH]c(=O)c2cc1OC	-2	38*	-48	-2	41*
COCCn1c(C)cc(C(=O)CN2C(=O)NC(C)(c3cccc4ccccc34)C2=O)c1C (stereo unspecified)	-45	-33	-188	-10	-34
COc1ccc(Cl)cc1-n1nnc(C(=O)Nc2ccc(C)cc2C)c1C	24	19	13	4	31*
COc1ccc(C(C)=O)cc1COC(=O)c1ccc2c(c1)S(=O)(=O)N=C1CCCCCN12	26	24	38*	24	45*
O=C(NCCN1CCCCC1)c1cnn(-c2ccc(Cl)cc2)c1C1CCNCC1	-3	-54	-11	-3	-9
CC(CCc1ccccc1)NC(=O)c1cnn2c3c(cnc12)CCCC3 (stereo unspecified)	-10	-13	-6	-2	7
CCN(CCO)c1ncnc2c1sc1nc(-c3ccccc3)c3c(c12)CCC3	4	-9	-69	-5	33*
CCn1c(=O)c2ccccc2n(Cc2nc(-c3ccc(OC)cc3)no2)c1=O	2	3	22	5	36*
COc1ccccc1NC(=O)C1=C(C)Nc2nc(CCCO)nn2C1c1ccccn1 (stereo unspecified)	-10	0	-13	-2	-7
COc1ccc(OC)c(N(C(=O)CCCC(=O)Nc2ccccn2)C(C(=O)NC2CCCCC2)c2ccc(F)cc2)c1 (stereo unspecified)	-4	6	9	11	35*
O=C(COC(=O)C1(c2ccc(Cl)cc2)CCCC1)c1ccc2c(c1)OCCO2	-7	0	-21	4	-15
CCc1noc(Cn2cnc3c4ccccc4n(CC(=O)NC4CCCCC4)c3c2=O)n1	53*	22	69*	18	46*
SMILES	USP28 inh	USP8 inh	USP30 block	USP10 inh	USP17 inh
O=C(Nc1ccc(F)cc1)c1ccc2c(c1)C1C3CCC(C3)C1C(c1ccccc1)N2 (stereo unspecified)	3	8	32*	11	2
CCCn1c(=O)c2sccc2n2c(CCC(=O)NCc3ccc4c(c3)OCO4)nnc12	-4	-15	-11	1	-1
COc1ccc(-c2nnc3ccc(SCC(=O)N4CCCc5ccccc54)nn23)cc1	2	-7	-6	0	-6
Cc1c(C(=O)Nc2ccccc2F)nnn1-c1cccc(F)c1	27	-12	-3	-1	2
CN(Cc1ccccc1)C(=O)CSc1nnc(-c2ccc3c(c2)OCO3)o1	19	-20	29	2	5
c1ccc(CC2CCN(Cc3cccc4ccccc34)CC2)cc1	7	11	7	1	6
Clc1ccccc1C#CC(c1ccccc1Cl)c1ccnc2ncccc12 (stereo unspecified)	14	26	28	12	19
O=C(NC1CCN(Cc2ccccc2)CC1)c1[nH]nc2c1COc1ccccc1-2	67*	6	8	-5	19
CCN(CC)c1ccc2ccc(C(=O)N3CCN(c4ccncc4)CC3)cn12	19	-184	36*	-5	-10
CC(=O)c1cccc(NC(=O)c2cc(-c3cccnc3)n[nH]2)c1	91*	4	86*	7	78*
Cc1cc(NC(=O)c2ccc(C(=O)Nc3cc(C)on3)s2)no1	-13	2	-20	-2	20
O=C(Nc1ccc(Cl)cc1)c1cc(-c2ccccn2)n[nH]1	8	-13	13	2	6
COc1ccc(CN2C[C@@]34CN(C(=O)c5ccncc5)C[C@@H](C[C@@H]3S2(=O)=O)O4)cc1	4	-28	16	-1	8
COc1ccc(-c2nsc(NC(=O)Cc3cccc4ccccc34)n2)cc1OC	33*	4	-57	-9	0
CCCCc1ccc(NC(=O)Nc2ccccc2C(=O)NCC2CC2)cc1	14	20	27	6	31*
Cc1ccn2c(=O)cc(COc3cccc(NC(=O)Nc4ccc(F)cc4)c3)nc2c1	1	21	-36	-11	38*
Cc1cc(C)cc(OC(C)C(=O)Nc2ccc3nsnc3c2)c1 (stereo unspecified)	7	24	5	6	13
N#Cc1ccc(N2CCN(S(=O)(=O)c3ccc(Cl)cc3)CC2)cc1	16	19	31*	13	6
O=C(/C=C/c1ccc(F)cc1)Nc1ccc2c(c1)OCCO2	86*	6	20	6	7
CCc1ccc(NC(=O)CSc2nc3nccnc3c(=O)n2Cc2ccc(F)cc2)cc1	-9	44*	-1	21	7
COc1cccc(-n2c(CNCc3cccnc3)nc3ccc([N+](=O)[O-])cc3c2=O)c1	36*	-66	68*	5	36*
CCN1C(=O)c2cccnc2Sc2cc(NC(=O)COc3ccccc3)ccc21	0	0	-47	-5	16
CCOC(=O)c1c(C)nc2n(Cc3ccccc3)c3ccccc3n12	18	18	61*	2	30
COc1ccccc1CNC(=O)C1CCCN(c2nc3c(C)cc(C)cc3s2)C1 (stereo unspecified)	-14	-16	6	1	-3
COCCN1CCS(=O)(=O)c2c(F)c(N3CCCC3)nc(F)c21	14	3	25	1	11

Source: PubChem BioAssay
